ELG1 DNA repair = qHTS screen for small molecules that inhibit ELG1-dependent DNA repair in human embryonic kidney (HEK293T) cells expressing luciferase-tagged ELG1; Potency, µM (highest dose often 46.1 µM), without a hit: at the top dose activity change, negative = inhibition, hits mostly inhibitors; HEK293T ELG1-luciferase reporter, luminescence, 16 h; DNA damage induced by 5-fluorouridine; 2.3% of 330,000 active; note: potency is the fitted concentration of half-maximal effect; nearly all actives have a fitted effect of over 55% in size
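In this reporter screen, reduction of luminescence relative to DMSO vehicle indicated activity. Compounds and 5-fluorouridine were added together to 2,000 cells per well, incubated for 16 hr at 37 °C, then developed with ONE-Glo.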
TDP1 inh = qHTS Assay for Inhibitors of Tyrosyl-DNA Phosphodiesterase (TDP1); Tyrosyl-DNA phosphodiesterase 1 (Homo sapiens), Q9NUW8; recombinant TDP1, AlphaScreen DNA substrate cleavage; Potency, µM (series often up to 130 µM), for inactives: top-dose activity change, negative = inhibition, hits mostly inhibitors; 0.28% of 350,000 active; AID 485290, 2010; note: potency is the fitted concentration of half-maximal effect; nearly all actives have a fitted effect of over 40% in size
Target sequence (Q9NUW8 whole entry, looked up): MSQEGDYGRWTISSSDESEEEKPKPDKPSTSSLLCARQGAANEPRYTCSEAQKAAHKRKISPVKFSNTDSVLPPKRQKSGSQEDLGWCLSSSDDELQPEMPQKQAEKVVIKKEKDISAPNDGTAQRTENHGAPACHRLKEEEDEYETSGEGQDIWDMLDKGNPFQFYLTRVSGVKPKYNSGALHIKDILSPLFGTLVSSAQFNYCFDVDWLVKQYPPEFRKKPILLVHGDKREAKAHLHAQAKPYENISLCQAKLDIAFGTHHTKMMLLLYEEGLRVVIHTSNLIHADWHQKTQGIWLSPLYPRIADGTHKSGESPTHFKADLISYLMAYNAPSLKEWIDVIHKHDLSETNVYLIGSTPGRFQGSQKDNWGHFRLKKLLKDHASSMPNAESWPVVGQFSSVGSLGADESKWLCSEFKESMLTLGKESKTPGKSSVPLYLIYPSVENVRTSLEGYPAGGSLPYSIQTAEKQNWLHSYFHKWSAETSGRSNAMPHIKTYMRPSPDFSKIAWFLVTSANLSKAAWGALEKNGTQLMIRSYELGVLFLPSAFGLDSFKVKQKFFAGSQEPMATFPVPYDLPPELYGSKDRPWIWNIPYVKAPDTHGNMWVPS
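Steps: enzyme plus compound, 15 min RT; add biotin/phosphotyrosine-FITC oligonucleotide (15 nM final), react 5 min; add donor/acceptor beads (10 ug/ml final), 10 min; read AlphaScreen. Tdp1 at 1 nM final.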
DT40 TDP1 no CPT = qHTS for Inhibitors of human tyrosyl-DNA phosphodiesterase 1 (TDP1): qHTS in cells in absence of CPT | DT40 Tdp1-/- hTDP1 cells, no CPT, ATP luminescence, 48 h | 15% of 420,000 active | Potency, µM (doses to about 46.2 µM), for inactives: at the top dose activity change, negative = growth inhibition, hits mostly inhibitors | AID 686978, 2013; note: potency is the fitted concentration of half-maximal effect; nearly all actives have a fitted effect of over 55% in size
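No-CPT arm: Tdp1-/-;hTDP1 DT40 cells (400/well) plus compounds, incubated ≥48 hr at 37 °C. Readout CellTiter-Glo luminescence.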
Giardia killer = Small Molecules that selectively kill Giardia lamblia: qHTS; activity change, % at 7.66 µM, hits read low; 0.15% of 340,000 active; Giardia lamblia trophozoite viability; AID 540267, 2011; in the data active = activity change below about -80%; inconclusive = between about -30% and that limit;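 note: parasites exposed to compound for two days anaerobically before the ATP read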
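Trophozoite viability was measured as ATP-dependent luminescence, read 15-30 min after reagent addition. Before that, parasites at 100 cells/well were exposed to compounds for 48 h, anaerobically, at 37 deg C.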
TDP1 cell CPT = qHTS for Inhibitors of human tyrosyl-DNA phosphodiesterase 1 (TDP1): qHTS in cells in presence of CPT. chicken DT40 Tdp1-/-;hTDP1 cells + 20 nM CPT, ATP luminescence, 48 h. Potency, µM (titrated, usually from 46.2 µM), for inactives: top-dose activity change, negative = growth inhibition, hits mostly inhibitors. 12% of 420,000 active. AID 686979, 2013; note: potency is the fitted concentration of half-maximal effect; nearly all actives have a fitted effect of over 55% in size
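Chicken DT40 Tdp1-/- cells complemented with human TDP1, 400 cells/well, exposed to compounds plus 20 nM camptothecin for at least 48 h at 37 C; viability read as ATP content by CellTiter-Glo luminescence.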
IL-1B inflam inh = qHTS for Inhibitors of Inflammasome Signaling: IL-1-beta AlphaLISA Primary Screen. THP-1 LPS/ATP IL-1B secretion, AlphaLISA, 16 h; hits give low values. activity change, % at 57.5 µM. 4.7% of 360,000 active. AID 743279, 2014; in the data active = activity change below about -50%; inconclusive = mostly about -30% to -49%
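THP-1 cells pretreated 1 hr with compounds (up to 57.5 uM final), then stimulated with LPS (250 ng/mL final) plus ATP (1.25 mM final); secreted IL-1B measured by AlphaLISA after 16 hr, decreased signal indicating inhibition.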
Starred values were filed as active, the others as inactive; ? = inconclusive; · = no result shown; [ ] = dose if it differs, or a comment. Most compounds without a hit are left out; they make up all but 19% or so of the library. Unless noted, calls come from the whole dose curve; as a rule, active = well fitted curve in the direction sought with a large enough effect; inconclusive = small, poorly fitted or top-dose-only effect, or another doubt; inactive = no such curve, though single readings can be large; an effect the other way counts as inactive or inconclusive. % is set by controls: 0 for no effect and ±100 for the full control effect.

SMILES	ELG1 DNA repair	TDP1 inh	DT40 TDP1 no CPT	Giardia killer	TDP1 cell CPT	IL-1B inflam inh
O=C(Nc1ccccc1Cl)c1cccs1	?	4%	-7%	-5	4%	-13
CCN1CCN(S(=O)(=O)c2ccc(Oc3ccccc3OC)cc2)CC1	?	3%	23µM*	12	-16%	-16
COc1ccc(CCNC(=O)Cn2c(=O)n(Cc3ccco3)c(=O)c3ccc(Cl)cc32)cc1OC	?	5%	23µM*	11	?	-3
CCC(CO)Nc1nc2ccc(Cl)cc2c2ccccc12 (centres undefined)	2%	-8%	?	-27	?	-79*
S=C(NCc1ccccc1)NNc1nc2ccccc2[nH]1	-15%	4%	?	-10	?	1
CC(C)(CN1CCN(C(c2ccccc2)c2ccccc2)CC1)NS(=O)(=O)c1ccccc1	-28%	2%	16µM*	-4	23µM*	13
Cc1ccc(NC(=O)c2nc[nH]c2C(=O)N[C@H](C)c2ccccc2)cc1	-19%	2%	?	-9	23µM*	?
Cc1csc(NC(=O)C2CCCN(S(=O)(=O)c3ccc(Br)s3)C2)n1 (centres undefined)	?	4%	18µM*	1	16µM*	-14
Clc1cccc(OCCOCCN2CCNCC2)c1Cl	·	·	23µM*	8	-18%	-22
O=C(NCC1Cc2cccc(-c3ccccn3)c2O1)c1cnn2cccnc12 (centres undefined)	·	·	2%	·	-5%	·
CC(=O)c1nn(-c2ccc(C(F)(F)F)cc2)c(=O)[nH]c1=O	13%	·	-17%	-2	19%	16
CC(=O)Nc1ccc(-c2ccnc3c2CC(C(=O)NCc2cccc(Cl)c2)O3)cc1 (centres undefined)	·	·	2.3µM*	·	3.7µM*	29
CC[C@H]1OC(=O)C[C@@H](O)[C@H](C)[C@@H](O[C@@H]2O[C@H](C)[C@@H](O)[C@H](N(C)C)[C@H]2O)[C@@H](CCN2C[C@H](C)C[C@H](C)C2)C[C@@H](C)C(=O)/C=C/C(C)=C/[C@@H]1CO[C@@H]1O[C@H](C)[C@@H](O)[C@@H](OC)[C@H]1OC	·	·	-11%	·	-19%	·
O=c1[nH]c2ccc(Br)cc2o1	·	·	-16%	4	0%	19
Nc1nc(=S)[nH]c(N)c1N	·	·	-21%	·	3%	·
O=c1[nH]c(/C=C/c2ccccc2Cl)nc2ccccc12	?	·	?	-20	16µM*	-3
COc1ccc2ccc(O)c(CN(C)CC(=O)Nc3ccccc3C(F)(F)F)c2c1	1%	8%[0.0935 µM]	?	7	21µM*	-23
COc1ccc(-n2c(SCC(=O)N3CCc4ccccc43)nc3c([nH]c4ccccc43)c2=O)cc1	·	-1%	-23%	·	?	·
COc1ccc(-c2cc(NCc3ccc(C)cc3)n3cnnc3n2)cc1	·	-2%	13µM*	·	15µM*	·
CS(=O)(=O)N1CCN(c2ccccc2NC(=O)c2ccc3ccccc3c2)CC1	12µM*	4%[56.1 µM]	?	-6	?	-4
COC(=O)C1C(=O)C(C(=O)/C=C/c2ccco2)C(=O)CC1(C)C (centres undefined)	·	-5%	4%[9.04 µM]	·	5%[9.04 µM]	·
COc1ccc(CCNC(=O)CNCC2CCCCC2)cc1OC	-3%	·	-18%	-11	-14%	11
CCCCCNC(=O)C(c1ccc(-c2ccccc2)cc1)n1c(=O)c(-c2cc3ccccc3[nH]2)nc2ccccc21 (centres undefined)	·	·	-22%	·	-6%	67
CCC(=S)/C=C1\Sc2ccc3ccccc3c2N1CCCS(=O)(=O)O	0%	·	·	·	·	·
N#Cc1ccc(-c2nc3ccc(Cl)cn3c2Cc2ccccc2C(F)(F)F)cc1	·	·	?	·	?	-16
